Assay results from paper PMC12136788.
Numbering of substitutions follows the chain as printed. Whole data set: some 24,000 sequences, median “enrichment r” near 0.99, cut for the highest 2% near 3.7. This is one part of a sample in which the highest values are shown more often than they occur.

T1: UNK ZnF1-3 (human, UniProt Q9C0B0 31-174)
T1 sequence: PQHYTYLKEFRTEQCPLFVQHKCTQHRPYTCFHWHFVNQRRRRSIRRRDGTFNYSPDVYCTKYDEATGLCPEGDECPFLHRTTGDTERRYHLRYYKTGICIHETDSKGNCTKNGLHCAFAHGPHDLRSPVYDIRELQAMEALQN

B1: chr11:4127340:4127341:+_ENSG00000167325_ENST00000300738|hu_mus|hu_hu_hu_mus_False|28_38 (ssRNA)
RNA: GGGAGUUCUACAGUCCGACGAUCGGCAUAGUCAGGGUGCUUCGUGGUCAAGGUCGCGGCUGUCUCAGCAGCCAGGGUGUCCAGUUCCACUGUGGUGACCCCACUGUACAAGCCUUGGAUUACUUUCAUGGUGAUCUGAGCAGGCAACAGAGGAUUGAGCAUCA
B2: chr2:202488911:202488912:-_ENSG00000155755_ENST00000286196|hu_mus|hu_hu_hu_mus_False|18_78 (ssRNA)
RNA: GGGAGUUCUACAGUCCGACGAUCAUUGAAACAUUUUUCAUAAUCUCCAGUAGCAUUCAGUAUUAUAGUAACAAAAGCUCAAUUGUAAAUACAUGUAUCUUAUAAAAAUACACUUAAAUUUAAAAACGGGGAGCGCAGGCGCCACAACAGAGGAUUGAGCAUCA
B3: chr17:62500844:62500845:-_ENSG00000108654_ENST00000583239|hu_hu|FALSE|FALSE (ssRNA)
RNA: GGGAGUUCUACAGUCCGACGAUCCUUGAUAAAAAUUCUUCUCAAAUUUAGGCAGCUCAUCAAGAUUCCACUUCUUUUUAACUAAUUUCUCCCCAGGGUUUCCAAACUUCUUUCCAGAUAAGGGCCCUGCCCUACUUCCUCCAACAACAGAGGAUUGAGCAUCA
B4: chr2:202488911:202488912:-_ENSG00000155755_ENST00000286196|hu_mus|hu_hu_hu_mus_False|58_68 (ssRNA)
RNA: GGGAGUUCUACAGUCCGACGAUCAUUGAAACAUUUUUCAUAAUCUCCAGUAGCAUUUCAGCAUUAUUAAUCAAAAAAUCUAUUACAAAUACAUGUAUCUUAUAAAAAUACACUUAAAAACACGAGUGGGGAGCGCAGGCGCCACAACAGAGGAUUGAGCAUCA
B5: chr15:96529919:96529920:-_ENSMUSG00000022462_ENSMUST00000023099|mus_hu|FALSE|FALSE (ssRNA)
RNA: GGGAGUUCUACAGUCCGACGAUCUCUCUAUUCUCACGCAGACGUCUUCAGUGGGUUUCUCUCAGUCAAAUACAAAUCAUAAAAAACAAACAAAAAAUUUCCCCAAAUCCAACAACAGGCAGGAAAAAUAAUUUUAAUAAAAAACAACAGAGGAUUGAGCAUCA
B6: chr2:202488911:202488912:-_ENSG00000155755_ENST00000286196|hu_mus|hu_hu_hu_mus_False|18_68 (ssRNA)
RNA: GGGAGUUCUACAGUCCGACGAUCAUUGAAACAUUUUUCAUAAUCUCCAGUAGCAUUUCAGCAUUAUUAAUCAAAAACUCAAUUGUAAAUACAUGUAUCUUAUAAAAAUACACUUAAAUUUAAAAACGGGGAGCGCAGGCGCCACAACAGAGGAUUGAGCAUCA
B7: chr4:24541891:24541892:-_ENSG00000109606_ENST00000336812|perfect_dup|FALSE|FALSE (ssRNA)
RNA: GGGAGUUCUACAGUCCGACGAUCGGAUCCCAAUUCAGUCAGAUCUCCAUCAUCAUUUAAAGCAGCCAAAUAAUUCAAAAGUUCUAGGGCUCUCAUCAGAGUUUCAGGAGCUGGUGGGUCCAUAAAAUCAAAGUGUACCAAGUCCAACAGAGGAUUGAGCAUCA
B8: chr2:216981417:216981418:+_ENSG00000079246_ENST00000392132|hu_hu|hu_hu_hu_mus_True|48_48 (ssRNA)
RNA: GGGAGUUCUACAGUCCGACGAUCCUGAUACUGGUCCUUGCCAGCAAGGGCAUUAUCAGUGCCAUCUGUGCCAUAGAGGACUAACGCAAUCUCAUCCUUGCUCUCCGAAAAUACCUGUCGUUGGACAAACAUAGUCAUCACUUUCAACAGAGGAUUGAGCAUCA
B9: 132431906_132432936_2116_CDS_ENSG00000170606_ENST00000304858|human|control|control (ssRNA)
RNA: GGGAGUUCUACAGUCCGACGAUCUCUCAUUUCAUACACAUAUUCCUCCACUGCGUUCUUAGCAUCAUUCCGCUCCUUCUCCAGUUUAUCCUGCAUGAUCAUCUUACCCUCAUUUUCAAUGUACAAGUUGAGCAUCUCUCUGUCCAACAGAGGAUUGAGCAUCA
B10: 96523144_96524318_649_CDS_ENSMUSG00000031751_ENSMUST00000053766|mouse|control|control (ssRNA)
RNA: GGGAGUUCUACAGUCCGACGAUCGGAAAGGUAUUCAAAUCUGUCUUUGCAGAGCUGAACCAUCAGAUGCAGGAAGACAAGUCCAGCAAACCAGAGGCACCACAUCACCACUUCCUCCACAGUCUGGACAUUCAGCACUCCAAACAACAGAGGAUUGAGCAUCA
B11: chr18:33606911:33606912:-_ENSG00000141425_ENST00000399022|hu_mus|FALSE|FALSE (ssRNA)
RNA: GGGAGUUCUACAGUCCGACGAUCUUCCAAUUUAUGUUCUUUCUCUGCAAGGGCUUCCUUUUGACAACGAAGAAAAUCUGCUAACAUUCGGGUGAGUUGCUUUCUAUCAUCUAUUUCUGCCGCCAGUCUGCCAUUAUAAUCUGCCAACAGAGGAUUGAGCAUCA
B12: chr12:48362563:48362564:+_ENSG00000134291_ENST00000256686|hu_hu|hu_hu_hu_mus_False|58_88 (ssRNA)
RNA: GGGAGUUCUACAGUCCGACGAUCUCCGUCAAGCCCUUCGAUAGACCCAUAGACUCUAAACUGUAAUCACUUUGUAUUUCUAAAAAAAAGAAACGCCAAAAACUUUCCAAAAAGCGGGGGUGGGGUGAGGCGGGAGGGGGAGGUCAACAGAGGAUUGAGCAUCA
B13: 419052_420092_3597_CDS_ENSG00000073614_ENST00000399788|human|control|control (ssRNA)
RNA: GGGAGUUCUACAGUCCGACGAUCUUCUAUUAGUUCUUUUACUUUUUUCCUCCUAUUUUUGCCACUCCCAUAUACACCAAUGUCGGUCCGGGGGCUCAGCACCUGUAACAAUGUAUGGCUAGAAUUCUUCUUAAGAAACGUCCGCAACAGAGGAUUGAGCAUCA
B14: chr7:888068:888069:+_ENSG00000164828_ENST00000456758|hu_hu|motif|central (ssRNA)
RNA: GGGAGUUCUACAGUCCGACGAUCUUGAACUAAAAAUGAUGAAAAAGAUGAUGCAGUGUAUCUGGCCAGCCACAAAAUCCGGUUCACGUAGAAAGACGCACCGCAUUUUUGAUUCCUGUCCCUAGAAUAAACUCUCGACACGGGCAACAGAGGAUUGAGCAUCA
B15: chr19:40639365:40639366:-_ENSMUSG00000025007_ENSMUST00000025979|mus_mus|motif|central (ssRNA)
RNA: GGGAGUUCUACAGUCCGACGAUCGGCUGCCACCUGGGGUAGACAGUCAGGGCGAGACUCAAAGAUCACCAGUAAAACACCGGUUGGGACAGUCACUUGUUCUAACUCCAGGUUUUUGGCAAUCCGAGUCCGGCGCAGGACGCGCAACAGAGGAUUGAGCAUCA
B16: chr2:168997265:168997266:-_ENSG00000198648_ENST00000355999|hu_mus|motif|central (ssRNA)
RNA: GGGAGUUCUACAGUCCGACGAUCUUUAUUCCGUGUAACAUCACCCCCUGUGGCUAAGAAUGCGCUUACUCCAAAAUCUGCGGUUUGUACUGAGCCAUCCUCACCCAGAAGAAUAUUUCCAGCUUUCAAAUCCCUAUGGAUCUGCAACAGAGGAUUGAGCAUCA
B17: chr2:202488911:202488912:-_ENSG00000155755_ENST00000286196|hu_mus|hu_hu_hu_mus_False|8_18 (ssRNA)
RNA: GGGAGUUCUACAGUCCGACGAUCAUUGAAACAUUUUUCAUAAUCUCCAGUAGCAUUUCAGCAUUAUGUAACAAAAGCUCAAUUGUAAAUACAUGUAUCUUAUAAAAAUACACUUAAAUUUAAAAACAAAAAUGGGAGGCGCCACAACAGAGGAUUGAGCAUCA
B18: chr19:47150976:47150977:-_ENSG00000197380_ENST00000391916|hu_hu|motif|central (ssRNA)
RNA: GGGAGUUCUACAGUCCGACGAUCACUGGGGAGUCACCAUCGUCAUAAUAAAUACAGUAAUUUUAAAAAAGAAAAAAAAUACGGGAUUGGAACAGCUGAGGGUCAUCAGGCUUCCCCCAUUCCCUCUCACAGGGAGUGGGGGUCCAACAGAGGAUUGAGCAUCA
B19: chr2:27806210:27806211:+_ENSMUSG00000026837_ENSMUST00000028280|mus_mus|FALSE|FALSE (ssRNA)
RNA: GGGAGUUCUACAGUCCGACGAUCUGUGGUUUCUCUGGCAGCUUCCACUGGCUUCUGAGUAGGGGCAGGCUCCUUUCCCGGGUCUUCAGGGUCUUCAUAAUAUGGAUACUCAUAGUAAUAGGUCUCACCCUCUCCUUCUGGGUACAACAGAGGAUUGAGCAUCA
B20: chr2:202488911:202488912:-_ENSG00000155755_ENST00000286196|hu_mus|hu_hu_hu_mus_False|18_48 (ssRNA)
RNA: B6 RNA with U67G, A68U, U70A, A76G, U93C, G94A, A96G
B21: chr2:202488911:202488912:-_ENSG00000155755_ENST00000286196|hu_mus|hu_hu_hu_mus_False|8_8 (ssRNA)
RNA: B17 RNA with U118A, U119A, U120C, A122C, A123G, A125G, C126U
B22: chr1:229631779:229631780:-_ENSG00000069248_ENST00000261396|hu_hu|motif|central (ssRNA)
RNA: GGGAGUUCUACAGUCCGACGAUCUAAUUCCCAUUUACUGAUGUUUGAACUCGUCAGGCUAUAAAAGCUUGAUCUCUCUCGGUCCCAGAGAACACUUGAAAGUGUGAGAUCACUACUAGGAGAUAAAAUUCCAAAAAGAGAAGACAACAGAGGAUUGAGCAUCA
B23: chr2:202488911:202488912:-_ENSG00000155755_ENST00000286196|hu_mus|hu_hu_hu_mus_False|1_18 (ssRNA)
RNA: GGGAGUUCUACAGUCCGACGAUCAUUGAAACAUUUUUCAUAAUCUCCAGUAGCAUUUCAGCAUUAUGUAACAAAAGCUCAAUUGUAAAUACAUGUAUCUUAUAAAAAUACACUUAAAUUUAAAAACGGGGAGCGCACAAAUACCAACAGAGGAUUGAGCAUCA

target: T1, UNK ZnF1-3; assay: nsRBNS (natural sequence RNA bind-n-seq); RBNS binding buffer (assumed for nsRBNS): 25 mM Tris pH 7.5, 150 mM KCl, 3 mM MgCl2, 0.01% Triton X-100, 500 ug/ml BSA, 20 U/ml SUPERase-In, 4 C; UNK is unkempt and MSI1 is Musashi-1; names of the RNAs are library labels; protein concentration not given here; high values mean tight binding

Point of comparison: B11, binding signal 0.802 enrichment R. Against it:
- B1 — higher, 1.08 enrichment R
- B2 — higher, 5.43 enrichment R
- B3 — higher, 1.55 enrichment R
- B4 — higher, 14 enrichment R
- B5 — higher, 3.81 enrichment R
- B6 — higher, 7.64 enrichment R
- B7 — higher, 1.58 enrichment R
- B8 — lower, 0.666 enrichment R
- B9 — lower, 0.774 enrichment R
- B10 — higher, 2.02 enrichment R
- B12 — higher, 1.85 enrichment R
- B13 — lower, 0.677 enrichment R
- B14 — higher, 1.34 enrichment R
- B15 — higher, 1.58 enrichment R
- B16 — higher, 0.927 enrichment R
- B17 — higher, 6.76 enrichment R
- B18 — higher, 6.05 enrichment R
- B19 — higher, 0.892 enrichment R
- B20 — higher, 3.69 enrichment R
- B21 — higher, 0.957 enrichment R
- B22 — higher, 1.07 enrichment R
- B23 — higher, 3.65 enrichment R
